# Data as given in PubChem BioAssay (NCI).
# This is part of a sample that, as a whole, favours compounds with a hit. Of some 79,000 tested, about 15% had one in any assay. Values without a mark were called inactive. Cut-off read from the data, not from the text of the source: active = growth inhibition above about 70%; inactive = the rest.
# Test: NCI Yeast Anticancer Drug Screen. Data for the rad50 strain (AID 155);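 note: 0% = growth of vehicle-only cultures of the same strain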
# Settings: S. cerevisiae rad50 strain growth inhibition; at 50.0 µM; active compounds read high
# Summary of the method: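 Compounds were tested on a yeast strain with an engineered DNA damage repair alteration; the reported value is growth inhibition normalised to vehicle treatment.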
row,SMILES,growth inhibition [%]
1,CCCCCCCN1C=CCC(S(=O)(=O)N2CCOCC2)=C1,-15.7
2,COC(=O)C(C)(C)N=CN(C)C,-19.7
3,N#CCCOCC(OCCC#N)C(OCCC#N)C(OCCC#N)C(COCCC#N)OCCC#N (stereo not given),-9.85
4,CC(C)CN(CC(=O)Nc1cccc(Cl)c1)CC(C)C,-4.35
5,CCCNC(=O)Oc1ccccc1C(N)=O,-3.35
6,CC(=O)CC(=O)CCCCC(=O)O,-0.15
7,NC1=NC2(COC(c3ccccc3)(c3ccccc3)c3ccccc3)OC(COC(c3ccccc3)(c3ccccc3)c3ccccc3)C(O)C2O1 (stereo not given),28.4
8,O=NNc1nc2ncccc2cc1-c1ccccc1Cl,-7.8
9,CC(C)=CCC1=C(O)[C@@](O)(CC=C(C)C)C(=O)C(C(=O)CC(C)C)=C1O,28.2
10,C/C(CC(C)C)=N/Nc1ccc([N+](=O)[O-])cc1[N+](=O)[O-],5.85
11,CCOC(=O)NC(NC(=O)OCC)c1ccc(Cl)cc1Cl,-11.7
12,NC1=Nc2cc(Cl)ccc2Sc2nc3ccccc3n21,-18.4
13,C=C1C(=O)O[C@H]2[C@H]1[C@H](OC(=O)/C(C)=C\C)CC(=C)[C@@H]1[C@H](O)[C@H]3O[C@@]3(C)[C@@]12O,3.85
14,Cc1cc(Br)c(I)c([N+](=O)[O-])c1,34.5
15,N#C/C(=C\c1c(S(=O)(=O)O)sc2ccccc12)C(N)=O (tested in a mixture with another compound),30.3
